Measured values from PubChem BioAssay (NCI).
About 83,000 compounds went through this panel and 20% of them were active in at least one assay; those are over-represented in the sample as a whole.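 Single-concentration screen, 48 h exposure, 96-well plates. Endpoint: percent growth. Below 10 = active.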 Active and inactive are the calls of the source.

Tests used:
Test in all cases: NCI-60 one-dose screen, 48 h (100 = growth as untreated, 0 = no growth, -100 = all killed)
Details in all cases: 10 µM
[1] = tested on: SK-MEL-2 melanoma
[2] = tested on: SN12C renal
[3] = tested on: UO-31 renal
[4] = tested on: TK-10 renal
[5] = tested on: CAKI-1 renal
[6] = tested on: A498 renal
[7] = tested on: CCRF-CEM leukemia
[8] = tested on: MOLT-4 leukemia
[9] = tested on: SR leukemia
[10] = tested on: RPMI-8226 leukemia
[11] = tested on: OVCAR-4 ovarian
[12] = tested on: SK-OV-3 ovarian
[13] = tested on: IGROV1 ovarian
[14] = tested on: OVCAR-3 ovarian
[15] = tested on: HS 578T breast
[16] = tested on: NCI/ADR-RES ovarian
[17] = tested on: OVCAR-8 ovarian
[18] = tested on: OVCAR-5 ovarian
[19] = tested on: ACHN renal
[20] = tested on: EKVX NSCLC

Measured: growth

N#CCC1CCCC1
inactive: [1] 120% | [2] 94% | [3] 97% | [4] 104% | [5] 89.9% | [6] 91% | [7] 92% | [8] 112% | [9] 81.6% | [10] 97.2% | [11] 95.7% | [12] 104% | [13] 118% | [14] 121% | [15] 106% | [16] 101%

Cc1ccc(C2C=C(c3ccc(Cl)cc3)N=C3SC=CN32)c(Br)c1 (stereo not drawn)
active: [9] 0.074% | [10] -0.582%
inactive: [1] 105% | [2] 94% | [3] 57.8% | [4] 125% | [5] 65.1% | [6] 87% | [7] 55.7% | [8] 64.9% | [17] 80% | [18] 92.8% | [11] 67.4% | [12] 101% | [13] 75.7% | [14] 87.1% | [15] 94.1% | [16] 85.6%

NS(=O)(=O)c1ccc(N2N=C(c3ccc(-c4ccccc4)cc3)CC2c2ccc(Cl)cc2)cc1 (stereo not drawn)
inactive: [1] 95.5% | [2] 67.4% | [4] 112% | [19] 80.4% | [5] 78.7% | [6] 87.4% | [7] 74.4% | [8] 70.6% | [9] 73.5% | [10] 63.4% | [17] 78% | [18] 95% | [11] 76.1% | [12] 95% | [13] 88.1% | [14] 94.3% | [15] 88.6% | [16] 84.5%

Cc1ccc([P+](Cc2ccc([N+](=O)[O-])cc2)(c2ccc(C)cc2)c2ccc(C)cc2)cc1
active: [1] -21.6% | [9] 3.65% | [10] -25.3%
inactive: [2] 67.6% | [3] 70.5% | [4] 49.1% | [5] 94.7% | [6] 65.6% | [7] 24.5% | [8] 52.4% | [17] 40.3% | [18] 72.9% | [11] 31.1% | [12] 74.7% | [13] 11.9% | [14] 25.7% | [16] 100%

COC(=O)c1ccc(Cn2ccc(=O)[nH]c2=O)cc1
inactive: [20] 116% | [2] 104% | [3] 89.3% | [4] 104% | [19] 107% | [5] 97.4% | [6] 120% | [7] 92% | [8] 89.3% | [9] 94.1% | [10] 106% | [17] 115% | [18] 104% | [11] 109% | [12] 116% | [13] 114% | [14] 130% | [15] 121% | [16] 110%

CC(C)OP(=O)(O)c1ncc(-c2ccc(C(F)(F)F)cc2)c(NC2CCCCCC2)n1
active: [10] 8.81%
inactive: [1] 65.4% | [2] 54.4% | [4] 67% | [19] 34.6% | [5] 87% | [6] 89.5% | [7] 48.6% | [8] 80.4% | [9] 86.3% | [18] 84.6% | [11] 52% | [12] 85.2% | [13] 62.4% | [14] 12.1% | [15] 81.7% | [16] 97.5%

O=C(COCc1c(-c2ccccc2)no[n+]1[O-])Nc1nc(-c2ccc(Cl)cc2)cs1
inactive: [1] 105% | [2] 100% | [4] 113% | [19] 112% | [5] 105% | [6] 97.9% | [7] 90.5% | [8] 102% | [9] 98.2% | [10] 109% | [17] 101% | [18] 109% | [11] 111% | [12] 95.1% | [13] 112% | [14] 102% | [15] 99.6% | [16] 101%

COc1ccc(C2C=C(c3ccc(OC)c(OC)c3)N=C3SC=CN32)c(Br)c1 (stereo not drawn)
active: [7] -2.4% | [9] -14.8% | [10] -12.4%
inactive: [1] 104% | [2] 75% | [3] 67.9% | [4] 106% | [5] 71.5% | [6] 74% | [8] 25.1% | [17] 66.2% | [18] 102% | [11] 62.5% | [12] 101% | [13] 69.8% | [14] 56.9% | [15] 90.4% | [16] 78.2%

COc1cc(-c2cc(-c3ccc(C)cc3)nc3nc(N)[nH]c(=O)c23)ccc1Oc1ccnc2cc(Cl)ccc12
inactive: [1] 93% | [2] 74.2% | [4] 120% | [19] 93.4% | [5] 83.2% | [6] 73.4% | [7] 40.6% | [8] 49.1% | [9] 50.9% | [10] 60.1% | [17] 79.5% | [18] 115% | [12] 95.3% | [13] 77.9% | [14] 84.1% | [15] 91.2% | [16] 100%

O=NN(CC(=O)N/N=C/C=C\c1ccccc1)CC(=O)N/N=C/C=C/c1ccccc1
inactive: [1] 111% | [2] 78.1% | [4] 131% | [19] 86.4% | [5] 91.3% | [6] 105% | [8] 96.9% | [9] 85.7% | [10] 95.2% | [17] 51% | [18] 94.6% | [11] 97.2% | [12] 102% | [13] 84% | [14] 103% | [15] 80.5% | [16] 103%

CC(=O)Oc1c(C)c(C)c2c(c1C)CCC(C)(CC(=O)OCCCCCCCCCCC[P+](c1ccccc1)(c1ccccc1)c1ccccc1)O2 (stereo not drawn)
active: [1] -88.7% | [2] -82.3% | [4] -97% | [19] -95.4% | [5] -76.3% | [6] -20.5% | [7] 3.68% | [8] -23.6% | [9] -34.7% | [10] -49.8% | [17] -44.1% | [18] -37.4% | [11] -83.2% | [12] -18.4% | [14] -90.5% | [15] -35.2% | [16] -42.5%

CCCCCCCCCCN=C(c1ccc(N(C)C)cc1)c1ccc(N(C)C)cc1
active: [6] -9.41% | [14] 2.1% | [16] -3.13%
inactive: [20] 29.3% | [3] 52.8% | [4] 55.7% | [19] 43.3% | [5] 35.7% | [7] 28.1% | [8] 24.6% | [9] 23% | [10] 24.3% | [17] 30.9% | [18] 71.5% | [11] 59.8% | [12] 16.6% | [15] 26.7%

COc1ccc2c(c1)/C(=C/c1cc(OC)c(OC)c(OC)c1)C(=O)N2C
inactive: [20] 47.3% | [2] 25.3% | [3] 16.9% | [4] 22.1% | [19] 26.9% | [6] 23.4% | [7] 20.4% | [8] 16% | [9] 17% | [17] 28.8% | [18] 66.4% | [11] 47.3% | [12] 19.3%
active: [5] -8.56% | [10] -25.2% | [14] -72% | [16] 2.46%

CCN(CC)c1ccc(/C=C/C2=[N+](C)c3ccccc3C2(C)C)c(C)c1
active: [4] 9.49% | [19] 5.97% | [6] 3.94% | [7] 4.91% | [8] -20.4% | [9] -14.6% | [10] -25.7% | [17] 8.1% | [12] -6.99% | [14] 8.86%
inactive: [20] 10.6% | [5] 15.5% | [18] 30.6% | [11] 18.4% | [13] 31.8% | [15] 41.8% | [16] 33.4%

O=S(=O)(NCl)c1ccccc1
inactive: [2] 106% | [3] 83.1% | [4] 96.2% | [19] 105% | [5] 94.7% | [6] 97.5% | [7] 92.5% | [8] 98.3% | [9] 86% | [10] 105% | [17] 103% | [18] 110% | [11] 95.9% | [12] 105% | [13] 107% | [14] 119% | [15] 102% | [16] 103%

O=[N+]([O-])C1CC2C=CC1C2 (stereo not drawn)
inactive: [20] 92.7% | [2] 102% | [3] 80.8% | [4] 112% | [19] 106% | [5] 95.1% | [6] 78.2% | [8] 96.1% | [9] 92.4% | [10] 111% | [17] 102% | [18] 104% | [11] 99.7% | [12] 102% | [13] 103% | [14] 91.6% | [15] 97.9% | [16] 95.6%

CCCN(CCC)CCCNC(=O)c1cc2c(-c3ccc(OC)c(OC)c3)nn(C)c2s1
inactive: [2] 20.8% | [4] 55.8% | [19] 25% | [5] 28.5% | [18] 69.5% | [12] 24% | [13] 35.5% | [15] 11.5%
active: [3] 6.68% | [6] -0.28% | [7] -15.9% | [8] -8.08% | [9] 4.41% | [10] -10.5% | [17] 4.29% | [14] -10.1% | [16] -8.48%

Nc1c(CNCc2nnn(Cc3ccccc3)c2N)nnn1Cc1ccccc1
inactive: [2] 99% | [3] 86.5% | [4] 102% | [19] 99.6% | [5] 101% | [6] 98.4% | [7] 95.4% | [8] 102% | [9] 90% | [10] 94.7% | [18] 95.5% | [11] 92.1% | [12] 114% | [13] 102% | [14] 107% | [15] 99% | [16] 97.2%
